# Most compounds without a hit are left out; they make up all but 4.1% or so of the library.
# DAX1 inh-1: DAX1 (NR0B1) inhibitors on StAR promoter, primary screen, cell-based, luminescence, SF-1 (NR5A1), full-length DAX-1; HEK293T StAR-luciferase reporter, SF-1/DAX-1 repression relief; inhibition, % at 6.8 µM; 370,000 tested, 1.1% active; AID 652010, 2013;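 active = inhibition above the mean over all tested compounds plus 3 SD, cut at about 3.6% in these data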;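 note: 0% = DAX-1 cells with DMSO and 100% = cells lacking DAX-1 with DMSO; higher inhibition means more luminescence from relief of DAX-1 repression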
# hcDAF-12 act: H. contortus DAF-12 nuclear receptor activators, primary screen, cell-based, luminescence, HEK293, lit1-tk-luc reporter; activation, % at 6.8 µM; 370,000 tested, 1.4% active; HEK293 hcDAF-12 lit1-tk-luc reporter; 0% DMSO, 100% Δ7-dafachronic acid;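 active = activation above the mean of all tested compounds plus 3 SD, cut at about 5.5% in these data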;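 note: 100% = response to 3 µM Δ7-dafachronic acid high control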
# hgDAF-12 ag: H. glycines DAF-12 receptor agonists, primary screen, cell-based, luminescence, HEK293, GAL4 fusion, UAS-luciferase | HEK293 GAL4-hgDAF12 UAS-luciferase reporter, agonist luminescence; normalized to butyrate control | Nuclear hormone receptor DAF-12 (Heterodera glycines), GAL4 fusion | activation, % at 6.8 µM | AID 687014, 2013 | 370,000 tested, 1.8% active;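 active = activation above a cutoff set at the mean of all screened compounds plus 3 SD, cut at about 10% in these data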;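 note: 0% = DMSO wells and 100% = sodium butyrate wells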
# DAX1 inh-2: DAX1 (NR0B1) inhibitors, primary screen, cell-based, HEK293, Gal4-DAX1, luciferase luminescence. Nuclear receptor subfamily 0 group B member 1 (Homo sapiens), P51843. inhibition, % at 6.75 µM. 340,000 tested, 0.99% active. HEK293 Gal4-DAX1 luciferase reporter;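 active = inhibition above the mean over all tested compounds plus 3 SD, cut at about 4.2% in these data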;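 note: 0% = DAX1-transfected cells with DMSO and 100% = empty-vector control cells with DMSO; inhibition shows as a rise in luminescence from relieved DAX1 repression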
# Target sequence (P51843 207-470 limits assumed): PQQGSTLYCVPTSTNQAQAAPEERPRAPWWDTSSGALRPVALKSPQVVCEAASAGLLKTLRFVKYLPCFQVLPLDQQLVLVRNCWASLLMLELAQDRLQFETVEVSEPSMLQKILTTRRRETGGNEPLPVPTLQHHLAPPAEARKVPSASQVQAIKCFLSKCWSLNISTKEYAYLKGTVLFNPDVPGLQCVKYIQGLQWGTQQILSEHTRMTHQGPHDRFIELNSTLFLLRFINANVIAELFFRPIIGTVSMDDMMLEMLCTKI
# ssDAF12 agonist: S. stercoralis DAF-12 nuclear receptor activators, primary screen, cell-based, luminescence, HEK293, GRIP1 co-expression, lit1-tk-luc | Nuclear hormone receptor DAF-12 (Strongyloides stercoralis) | HEK293 ssDAF-12/GRIP1 lit1-tk-luc reporter; % of 3 µM dafachronic acid response | activation, % at 6.8 µM | 370,000 tested, 1% active | AID 652126, 2013;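 active = activation above the mean over all tested compounds plus 3 SD, cut at about 0.9% in these data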;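 note: 0% = DMSO-only wells and 100% = 3 µM delta7-dafachronic acid wells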
# DAX1 inh confirm: DAX1 (NR0B1) inhibitors relieving SF-1 repression, confirmation, cell-based, luminescence, HEK293T, full-length DAX-1, SF-1 activated StAR promoter; shares compounds with DAX1 inh-1; HEK293T StAR-promoter luciferase reporter, SF-1/DAX-1 repression; inhibition, % at 6.8 µM; 2,400 tested, 87% active;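 active = inhibition above the average of every tested compound plus 3 SD, cut at about 3.8% in these data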;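 note: 0% = DAX-1 cells with DMSO and 100% = no DAX-1 control cells with DMSO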
# SF1 mutant ctr: StAR reporter signal changes without DAX1, counter-screen for DAX1 inhibitor project, cell-based, luminescence, AF-2 mutant SF-1, transactivation. 2,400 tested, 78% active. HEK293 StAR-luciferase, SF-1 AF2 mutant. inhibition, % at 6.8 µM. shares compounds with DAX1 inh-1;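 active = inhibition above the mean of all tested compounds plus 3 SD, cut at about 3% in these data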;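 note: 0% = DAX-1 transfected cells with DMSO and 100% = cells without DAX-1 with DMSO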
# Active calls of the source: *; x = not tested or not shown.
SMILES,DAX1 inh-1,hcDAF-12 act,hgDAF-12 ag,DAX1 inh-2,ssDAF12 agonist,DAX1 inh confirm,SF1 mutant ctr
CC(C)C[C@@H](CN1CCC[C@@H]1CN1C(=S)NC[C@@H]1Cc1ccc(O)cc1)N1C[C@H](Cc2ccc(O)cc2)N(CCc2ccccc2)C1=S,4.7*,0,-1,x,-2,-1,1
CC(=O)c1cc(-c2cccc(C#N)c2)c(=O)n2c1CCC2,0,-1,-1,x,-1,x,x
COc1ccc(C2=NN3C(C2)c2ccccc2OC3c2cccs2)cc1 (centres undefined),4.5*,7.9*,23*,2,0,12*,7.6*
O=C(Nc1cccc([N+](=O)[O-])c1)NC1CCCCCCC1,5.5*,4,5,1,-1,4.6*,4.3*
Cc1cnc(NC(=O)Nc2ccc(Cl)cc2)s1,6.0*,5.8*,8,4,0,14*,6.8*
CCOc1ccc(NC(=O)NC2CCCCCCC2)cc1,9.8*,5,12*,3,0,9.0*,4.0*
CC(C)(C)c1csc(NC(=O)C2=COCCO2)n1,6.6*,1,12*,2,0,8.2*,5.3*
O=C(O)CC/C(=N\NC(=O)c1ccncc1)c1ccccc1,-1,-2,2,0,-1,x,x
CCCC1=NN2C(=N)/C(=C\c3cc(C)n(Cc4ccccc4)c3C)C(=O)N=C2S1,0,-1,-2,0,0,x,x
OCCN(Cc1ccccc1)CC(O)COc1ccc(-c2ccccc2)cc1 (centres undefined),0,-1,-1,1,-1,x,x
CCn1c(/C=C/c2ccc(O)c(O)c2)nc2ccccc2c1=O,-1,-1,-2,1,-2,x,x
Cc1ccc(C(=O)NC2CCc3ccccc3C2=O)cc1 (centres undefined),5.5*,3,13*,2,-1,4.6*,3.3*
COc1ccc(-c2cc(NC=O)c3ncc(-c4ccc(OC)c(OC)c4)n3c2)cc1OC,-2,-2,0,x,-1,x,x
COc1cccc2cc3c(nc12)C[C@@H]1CCCC(=O)N2CCC[C@@]12C3,x,-2,0,x,-1,x,x
COc1ccc(-c2cc3ccc(OCC(C)=O)cc3oc2=O)cc1,9.8*,5.8*,11*,3,0,6.5*,4.5*
Cc1nc2cc(C(=O)N3CCN(C(=O)OCc4ccccc4)CC3)ccc2n1C1CCCC1,0,-2,-2,x,-2,x,x
COc1ccc2c(ccc[n+]2CC(=O)c2ccccc2)c1,-1,-1,1,0,-2,x,x
COC(=O)[C@]12C[C@H](CC(=O)NCC3CCCCC3)C(=O)N(CCC3=CCCCC3)C1=C[C@H](C1CCCC1)O[C@@H]2C,-2,-2,3,x,-1,x,x
CC(=O)N1C[C@@H](c2c[nH]c3ccccc23)C=C[C@H]1C(=O)NS(=O)(=O)c1ccc(C)cc1,0,4,4,x,0,x,x
O=C1SC(SC(=Nc2ccccc2)Nc2ccccc2)C(=O)N1c1ccccc1 (centres undefined),5.9*,3,13*,3,0,2,1
COc1ccc(CN2C/C(=C/c3ccccc3)N3C(=O)C[C@@H](c4ccc5ccccc5c4)N=C23)c(OC)c1,-1,-3,2,x,-2,x,x
Cc1ccc2nc(SCC(=O)N3CCCC3)[nH]c2c1,4.8*,4,10,3,0,12*,6.1*
